Data on 17 compounds can be found in ChEMBL document CHEMBL1961873, “Compounds: GSK PKIS; Assays: Nanosyn kinase panel” (2012).

The target of assay [1] is T1, 3-phosphoinositide-dependent protein kinase 1 (Homo sapiens) (UniProt O15530).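 Note: values are mean inhibition of PDK1.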
T1 sequence (whole entry): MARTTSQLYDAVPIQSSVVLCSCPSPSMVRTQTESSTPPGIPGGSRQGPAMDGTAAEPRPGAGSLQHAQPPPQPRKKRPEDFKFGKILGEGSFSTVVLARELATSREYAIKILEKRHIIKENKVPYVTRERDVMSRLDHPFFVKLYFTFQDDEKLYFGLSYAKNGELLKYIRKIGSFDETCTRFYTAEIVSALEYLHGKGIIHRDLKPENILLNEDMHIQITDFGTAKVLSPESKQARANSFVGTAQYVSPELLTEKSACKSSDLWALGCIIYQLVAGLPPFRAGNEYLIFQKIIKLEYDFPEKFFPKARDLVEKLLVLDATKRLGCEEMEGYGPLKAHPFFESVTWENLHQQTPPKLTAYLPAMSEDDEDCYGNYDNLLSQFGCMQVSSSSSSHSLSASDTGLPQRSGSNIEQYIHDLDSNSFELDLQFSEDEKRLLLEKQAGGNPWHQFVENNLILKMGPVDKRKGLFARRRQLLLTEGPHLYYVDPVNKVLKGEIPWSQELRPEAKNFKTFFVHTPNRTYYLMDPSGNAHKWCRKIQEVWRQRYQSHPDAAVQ
As to conditions: at 0.1 µM.

Assay [2] concerns the target cAMP-dependent protein kinase catalytic subunit alpha (Homo sapiens) (UniProt P17612). As to conditions: at 0.1 µM.
Assay [3] shares this target. The note with it: at 1 µM.
The target of assay [4] is Protein kinase C alpha type (Homo sapiens) (UniProt P17252). The note with it: at 0.1 µM.
Assay [5] shares this target. As to conditions: at 1 µM.
The target of assay [6] is Protein kinase C beta type (Homo sapiens) (UniProt P05771). The note with it: at 0.1 µM.
Assay [7] has the same target. The note with it: at 1 µM.
Assay [8] concerns the target Protein kinase C eta type (Homo sapiens) (UniProt P24723). The note with it: at 0.1 µM.
For assay [9] the target is unchanged. As to conditions: at 1 µM.
In assay [10] the target is Protein kinase C gamma type (Homo sapiens) (UniProt P05129). As to conditions: at 0.1 µM.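 Note: values are mean percent inhibition of PKC gamma.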

Chain of Protein kinase C eta type (Homo sapiens) (P24723 whole entry): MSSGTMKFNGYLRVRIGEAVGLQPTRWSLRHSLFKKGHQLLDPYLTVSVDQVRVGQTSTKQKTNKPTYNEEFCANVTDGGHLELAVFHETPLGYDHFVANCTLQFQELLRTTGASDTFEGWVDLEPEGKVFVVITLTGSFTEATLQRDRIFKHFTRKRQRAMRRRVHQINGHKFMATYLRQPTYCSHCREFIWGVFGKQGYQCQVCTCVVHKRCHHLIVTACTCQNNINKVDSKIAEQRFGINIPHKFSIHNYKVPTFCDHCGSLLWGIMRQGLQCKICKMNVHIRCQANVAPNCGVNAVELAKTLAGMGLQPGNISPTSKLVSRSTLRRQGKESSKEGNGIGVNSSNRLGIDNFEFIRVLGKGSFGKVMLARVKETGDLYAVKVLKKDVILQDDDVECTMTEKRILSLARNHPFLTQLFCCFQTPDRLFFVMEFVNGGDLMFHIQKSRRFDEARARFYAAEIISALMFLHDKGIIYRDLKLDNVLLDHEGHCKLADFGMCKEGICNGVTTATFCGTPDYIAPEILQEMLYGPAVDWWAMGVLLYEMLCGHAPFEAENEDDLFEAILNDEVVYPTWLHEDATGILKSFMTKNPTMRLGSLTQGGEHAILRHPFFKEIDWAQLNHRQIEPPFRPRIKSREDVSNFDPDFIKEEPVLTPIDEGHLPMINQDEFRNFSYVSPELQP
Chain of Protein kinase C beta type (Homo sapiens) (P05771 2-671 limits assumed): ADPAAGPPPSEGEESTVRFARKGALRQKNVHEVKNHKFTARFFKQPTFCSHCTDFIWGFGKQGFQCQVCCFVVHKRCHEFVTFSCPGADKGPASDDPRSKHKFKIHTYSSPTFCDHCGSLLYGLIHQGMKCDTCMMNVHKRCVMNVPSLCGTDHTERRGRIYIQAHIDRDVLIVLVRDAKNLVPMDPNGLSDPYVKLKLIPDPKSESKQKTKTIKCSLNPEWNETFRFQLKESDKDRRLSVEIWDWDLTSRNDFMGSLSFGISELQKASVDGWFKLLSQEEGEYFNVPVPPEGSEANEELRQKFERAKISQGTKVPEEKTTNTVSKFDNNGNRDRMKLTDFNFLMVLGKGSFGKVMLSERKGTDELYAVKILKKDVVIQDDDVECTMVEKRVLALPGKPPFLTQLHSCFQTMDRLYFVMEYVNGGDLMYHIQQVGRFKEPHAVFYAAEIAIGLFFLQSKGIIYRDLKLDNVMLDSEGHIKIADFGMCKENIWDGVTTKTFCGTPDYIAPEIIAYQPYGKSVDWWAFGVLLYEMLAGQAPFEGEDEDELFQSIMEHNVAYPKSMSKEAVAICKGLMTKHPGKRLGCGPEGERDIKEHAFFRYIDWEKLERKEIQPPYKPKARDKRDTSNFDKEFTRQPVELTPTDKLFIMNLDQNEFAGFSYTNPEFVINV

Consider `CCS(=O)(=O)c1ccc(OC)c(Nc2ncc(-c3ccccc3Cl)o2)c1`, for which the inhibition in [1] is 4.14%; in [2], 1.17%; in assay [3], 1.75%; in [4], 0.48%; in assay [5], 1.87%; in assay [6] it was 0.67%. Besides, the inhibition was 0.07% in assay [7], 0.14% in [8], 0.6% in assay [9] and -2.72% in assay [10].

As to `NCc1ccc(-n2c(-c3nonc3N)nc3cnccc32)cc1`, the inhibition worked out at 2.61% in assay [1]; 10.4% in assay [2]; 56.1% in [3]; 4.7% in assay [4]; 41% in [5]; 29.1% in assay [6]. The inhibition in assay [7] was determined as 64.5%; in assay [8], 47.1%; in assay [9], 88.4%; in [10], 4.15%.

Turning to `O=C1NC(=O)C(c2cccc(Cl)c2)=C1Nc1ccc(Cl)c(C(=O)O)c1`, the inhibition in [1] turned out to be 1.28%; in [2] it was 2.1%; in [3] it was 1.05%; in assay [4] it was 0.36%; in [5] it was 0.21%; in assay [6], 0.61%. Besides, the inhibition in assay [7] was 1.11%; in [8], 3.84%; in assay [9], 8.96%; in assay [10], 4.02%.

In the case of `NC(=O)c1cc(-c2ccc(F)cc2)cc(-c2ccncc2)c1N`, the inhibition is 1.54% in assay [1]; 1.46% in assay [2]; 3.06% in [3]; 0.16% in assay [4]; 1.21% in assay [5]; -1.29% in assay [6]. For the same compound, the inhibition in assay [7] is 3.15%; in [8], 3.71%; in assay [9], 8.19%; in assay [10], 0.15%.

`Cc1ccc(C(=O)NC(C)C)cc1-c1ccc(C(=O)NCC2CC2)cc1`: the inhibition in assay [1] is -3.15%; in assay [2], -2.08%; in assay [3], -1.32%; in assay [4] it was -0.49%; in assay [5], 0.46%; in assay [6], -0.62%. For the same compound, the inhibition in assay [7] was -0.82%; in assay [8], -2.29%; in assay [9], -3.07%; in assay [10], -0.67%.

Take `CCc1cccc(CC)c1/C=C/c1cncc(C(=O)NC)c1`: the inhibition amounted to 0.34% in [1]; 1.89% in assay [2]; 1.06% in [3]; 1.01% in assay [4]; 3.13% in assay [5]; 0.31% in assay [6]. The inhibition in assay [7] was 0.32%; in [8], 1.99%; in [9], -0.26%; in assay [10], 1.06%.

On to `c1ccc(Oc2ccc(Nc3ncc(-c4ccccc4)o3)cc2)cc1`, for which the inhibition in [1] came out at 3.8%; in [2] it was 1.26%; in assay [3], 5.43%; in assay [4], 1.03%; in assay [5] it was 1.47%; in [6], 1.14%. The inhibition in [7] is 0.76%; in assay [8], -1.38%; in [9], -0.47%; in assay [10], 1.13%.

As to `COc1ccc2cc(-c3c(-c4ccncc4)nc(-c4ccc(S(C)(=O)=O)cc4C)n3C)ccc2c1`, the inhibition was 0.71% in assay [1]; 8.44% in [2]; 29.8% in assay [3]; 1.11% in assay [4]; 6.73% in [5]; 2.3% in assay [6]. The inhibition in [7] was 14.5%; in [8], 7.27%; in [9], 7.65%; in [10], 2.09%.

For the compound `COc1ccc2cc(-c3c(-c4ccncc4)nc(-c4ccc([S+](C)[O-])cc4C)n3C)ccc2c1` (stereo not given), the inhibition is 0.48% in assay [1]; 2.01% in [2]; 21.8% in assay [3]; 0.33% in assay [4]; 1.35% in [5]; 2.04% in [6]. In addition, the inhibition was 13% in assay [7], 0.16% in assay [8], 0.69% in [9] and -0.82% in assay [10].

For the compound `CN(c1ccc(NC(=O)Nc2c(Cl)cccc2Cl)cc1)c1ccnc(Nc2cccc(CS(C)(=O)=O)c2)n1`, the inhibition worked out at 9.04% in assay [1]; 2.36% in assay [2]; 3.01% in [3]; 1.14% in [4]; 2.02% in assay [5]; 0.67% in assay [6]. The inhibition worked out at 1.35% in assay [7], 1.33% in assay [8], 3.8% in [9] and 3.61% in assay [10].

Turning to `COC(=O)Nc1nc2ccc(Sc3ccc(NC(=O)Nc4cc(C(F)(F)F)ccc4F)cc3)cc2[nH]1`, the inhibition in assay [1] is 1.38%; in assay [2], -0.04%; in assay [3] it was 2.01%; in assay [4], 0.22%; in assay [5], 0.15%; in [6] it was 0.84%. Moreover, the inhibition is 0.31% in assay [7], -1.46% in assay [8], 0.54% in [9] and 2.88% in [10].

On to `COc1cc2ncn(-c3cc(OCc4ccccc4C(F)(F)F)c(C(C)=O)s3)c2cc1OC`, for which the inhibition is 0.15% in assay [1]; 1.04% in [2]; 1.7% in assay [3]; -0.12% in [4]; 0.82% in assay [5]; 1.02% in [6]. Besides, the inhibition in assay [7] is 0.44%; in assay [8], 3.8%; in assay [9] it was 3.47%; in assay [10] it was -0.98%.

For `Clc1ccc(CNc2nccc(-c3cnn4ncccc34)n2)cc1`, the inhibition in [1] came to 2.08%; in assay [2], 0.38%; in [3], 1.31%; in assay [4], 0.92%; in assay [5], 4.19%; in assay [6], 0.26%. Also, the inhibition in assay [7] was 1.03%; in assay [8] it was 2.3%; in [9], 7.54%; in [10], 0.4%.

Consider `C#Cc1cccc(Nc2ncnc3ccc(OCCCCNCCS(C)(=O)=O)cc23)c1`, for which the inhibition was 1.83% in assay [1]; -0.23% in [2]; -0.04% in [3]; -2.51% in [4]; 0.29% in [5]; 1.6% in assay [6]. Also, the inhibition in assay [7] was found to be 4.77%; in assay [8], 0.97%; in [9], 4.94%; in assay [10], 3.27%.

With `CCc1nccc2c1nc(-c1nonc1N)n2CC`, the inhibition in assay [1] is 0.73%; in assay [2] it was 1.21%; in assay [3], 4.19%; in [4] it was 1.25%; in [5], 2.71%; in assay [6] it was 2.42%. Moreover, the inhibition in assay [7] is 20%; in assay [8], 4.76%; in assay [9], 21.1%; in assay [10], -1.83%.

`Nc1nccc(-c2c(-c3ccc(F)cc3)ncn2C2CCC(O)CC2)n1` (stereo not given): the inhibition turned out to be 0.39% in [1]; 4.16% in assay [2]; 48.4% in assay [3]; 0.74% in [4]; 10.2% in assay [5]; 3.05% in assay [6]. The inhibition in assay [7] is 20.3%; in assay [8], -3.17%; in [9], -1.04%; in assay [10], -3.99%.

Take `O=C1Nc2ccccc2/C1=C/Nc1ccc(-n2cncn2)cc1`: the inhibition stood at 2.38% in [1]; 1.48% in assay [2]; 4.31% in [3]; 0.43% in [4]; 1.82% in [5]; 0.83% in assay [6]. Moreover, the inhibition was 2.25% in assay [7], 8.55% in assay [8], 5.57% in assay [9] and 0.54% in assay [10].
